Data as given in PubChem BioAssay AID1347165 (National Center for Advancing Translational Sciences (NCATS), 2019).
About 5,700 (2.6%) of roughly 220,000 compounds were called active. A call without a number means that no potency is given here. About 18% were inconclusive and are not listed. The call rests on the fitted dose curve; in most records, active means well fitted inhibition curve with a large enough effect; inconclusive means small, poorly fitted or top-dose-only effect; inactive means no such curve, though single readings can be large or run the other way. Many of the other results were omitted from the sample, so actives are more common in it than they were.

These compounds were tested against Lysine-specific demethylase 5B (Homo sapiens) (UniProt Q9UGL1) (assay: Primary screen for KDM5B Histone Demethylases FDH-coupled qHTS). Settings: FDH-coupled NADH fluorescence (FDH is formaldehyde dehydrogenase); series mostly up to 57.7 µM.
Outline: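 Coupled FDH/NAD⁺ fluorescence readout. KDM5BΔAP 200 nM final; compound titration, 10 min RT preincubation; substrate mix 12.5 µM H3K4me3, 25 µM 2-OG, 50 µM Fe(II), 100 µM ascorbate, 0.25 mM NAD⁺, 0.25 U/mL FDH; ΔRFU over 30 min.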
Further: nearly all actives have a fitted effect of over 70% in size.
Potency means the concentration at half of the fitted maximal effect.

Lysine-specific demethylase 5B (Homo sapiens), sequence (Q9UGL1 whole entry, looked up): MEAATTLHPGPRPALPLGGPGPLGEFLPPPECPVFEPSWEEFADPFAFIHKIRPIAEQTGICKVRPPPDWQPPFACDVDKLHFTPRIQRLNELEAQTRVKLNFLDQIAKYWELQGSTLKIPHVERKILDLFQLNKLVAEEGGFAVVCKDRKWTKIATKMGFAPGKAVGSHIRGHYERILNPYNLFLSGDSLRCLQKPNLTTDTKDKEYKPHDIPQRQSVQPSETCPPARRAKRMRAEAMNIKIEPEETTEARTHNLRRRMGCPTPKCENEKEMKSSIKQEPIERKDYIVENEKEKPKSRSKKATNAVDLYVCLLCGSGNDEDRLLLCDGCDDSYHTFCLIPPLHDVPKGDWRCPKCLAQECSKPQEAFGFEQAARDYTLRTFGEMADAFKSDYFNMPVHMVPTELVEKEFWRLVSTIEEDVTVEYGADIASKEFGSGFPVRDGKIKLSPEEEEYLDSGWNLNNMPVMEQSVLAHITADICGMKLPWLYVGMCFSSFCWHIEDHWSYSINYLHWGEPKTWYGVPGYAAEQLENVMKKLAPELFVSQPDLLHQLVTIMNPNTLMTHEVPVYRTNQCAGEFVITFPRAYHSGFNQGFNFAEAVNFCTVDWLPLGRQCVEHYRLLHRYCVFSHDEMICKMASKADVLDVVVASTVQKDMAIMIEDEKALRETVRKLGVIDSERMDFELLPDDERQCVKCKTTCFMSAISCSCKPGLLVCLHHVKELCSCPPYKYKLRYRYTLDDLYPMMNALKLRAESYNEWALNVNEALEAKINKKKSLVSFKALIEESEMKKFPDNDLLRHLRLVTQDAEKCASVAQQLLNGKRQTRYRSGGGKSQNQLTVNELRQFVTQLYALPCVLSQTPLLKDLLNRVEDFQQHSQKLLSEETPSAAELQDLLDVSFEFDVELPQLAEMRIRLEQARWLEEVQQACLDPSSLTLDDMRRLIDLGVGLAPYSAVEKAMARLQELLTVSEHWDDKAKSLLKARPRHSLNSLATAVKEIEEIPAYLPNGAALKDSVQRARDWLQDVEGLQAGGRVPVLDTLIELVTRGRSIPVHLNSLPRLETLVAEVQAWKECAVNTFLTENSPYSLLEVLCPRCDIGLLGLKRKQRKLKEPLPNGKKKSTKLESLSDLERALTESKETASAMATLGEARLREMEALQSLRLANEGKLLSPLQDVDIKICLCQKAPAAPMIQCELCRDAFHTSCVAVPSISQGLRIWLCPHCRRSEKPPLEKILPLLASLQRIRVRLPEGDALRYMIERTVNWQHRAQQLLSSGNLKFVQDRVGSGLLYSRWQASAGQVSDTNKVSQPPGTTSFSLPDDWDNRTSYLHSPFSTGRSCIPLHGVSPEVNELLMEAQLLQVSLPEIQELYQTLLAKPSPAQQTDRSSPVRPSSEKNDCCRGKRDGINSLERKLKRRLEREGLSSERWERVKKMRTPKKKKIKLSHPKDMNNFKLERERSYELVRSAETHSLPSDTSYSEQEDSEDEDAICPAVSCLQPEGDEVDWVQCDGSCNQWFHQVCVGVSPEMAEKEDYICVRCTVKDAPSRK

Structure (SMILES)	Potency
Cc1ccsc1C(=O)N1CCCC2(C1)Nc1cccnc1NC2=NC1CCCC1 (stereo not drawn)	25.1 µM (active)
COc1ccc(S(=O)(=O)N2CCCC(C(=O)NCCCn3ccnc3)C2)cc1OC (stereo not drawn)	inactive
O=S(=O)(c1ccccc1Cl)N1CCN(C/C=C/c2ccccc2)CC1	inactive
c1ccc(-c2nc(CN3CCCC3c3cccs3)co2)cc1 (stereo not drawn)	inactive
O=c1[nH]c(-c2ccncc2)nc2c1CCN(S(=O)(=O)N1CCCC1)C2	inactive
COc1ccc(N2C(=O)C(C)CS2(=O)=O)cc1S(=O)(=O)Nc1ccc(N2CCCC2)cc1 (stereo not drawn)	inactive
Cn1ncc2c(Nc3cccc4c3CCCC4)ncnc21	inactive
CC(=O)Oc1ccc(C(=O)Nc2ccc(O)c(-c3nc4ccccc4o3)c2)cc1	inactive
CC(C)CC(=O)N1CCC(c2noc(-c3cnccn3)n2)C1 (stereo not drawn)	inactive
COc1ccccc1NC(=O)C1c2ccccc2C(=O)N(CC(C)C)C12CCCC2 (stereo not drawn)	inactive
C=CCN(CC=C)S(=O)(=O)c1cccc2nsnc12	inactive
CCCCn1nc(C(=O)NC(CC)CC)c2ccccc2c1=O	inactive
CSc1ccc(CNC(=O)c2cc3c(N4CCCC4)nc(C)cn3n2)cc1	28.2 µM (active)
COc1cccc(CNC(=O)Cn2c(N(C)Cc3ccccc3)nc(C)cc2=O)c1OC	inactive
CC1(C)CC(=O)C2=C(C1)Nc1nc(N)[nH]c(=O)c1C2c1ccc2c(c1)OCO2 (stereo not drawn)	inactive
NC(=O)c1ccc(OC2CCN(C(=O)c3ccc(F)cc3)CC2)nc1	inactive
Cn1ccnc1C(=O)N1CCC2(CC1)CN(c1ncccn1)CC2CO (stereo not drawn)	22.4 µM (active)
O=C(Cn1c(=O)c2c(ncn2C2CCCC2)n(Cc2ccccc2)c1=O)NC1CCS(=O)(=O)C1 (stereo not drawn)	inactive
COc1ccc(NC(=O)CN(C)c2nc(CN3CCOCC3)nc3sc(C)c(C)c23)cc1	inactive
COc1nc2nc(CC3CC3)n(C)c2cc1-c1ccc(CO)cc1	35.5 µM (active)
CCCCn1cnc2c1c(=O)n(CC(=O)Nc1ccccc1C)c(=O)n2CCCC	inactive
Cc1c(C(=O)N(Cc2nc3ccccc3c(=O)[nH]2)C(C)C)oc2ccc(Cl)cc12	inactive
NC(=O)CN1CCC(NC(=O)c2ccc(Oc3ccc(F)cc3)cc2)CC1	inactive
Cc1ccc(CNC(=O)c2cccc3cccnc23)cc1	inactive
COc1ccc(CC(=O)NC[C@@H]2C=C(C)[C@H](Cc3nc4ccncc4[nH]3)C[C@H]2C(C)C)cc1	inactive
Oc1ccc(-c2nc(-c3ccccc3F)cs2)cc1	inactive
Cc1csc(CNC(=O)N(C)Cc2ccc3c(c2)OCCO3)n1	inactive

Structure (SMILES)	Potency
CCn1cc(-c2ccc(C)cc2)cc1C(=O)NCc1cccnc1	inactive
CC(C)c1ccc(/C=C/C(=O)NCCCN2CCOCC2)cc1	inactive
N#Cc1cc2c(nc1N1CCN(C3CCCC3)C(CCO)C1)CCCC2 (stereo not drawn)	28.2 µM (active)
CC(=O)Nc1cccc(-c2n[nH]c3c2CC(=O)N(Cc2ccccc2F)C3)c1	inactive
COc1ccc(NC(=O)c2c(Cl)cccc2Cl)cc1	inactive
Cn1cc(-c2cnc3n[nH]c(-c4ccccc4)c3n2)cn1	35.5 µM (active)
Cc1ccc(-c2noc(-c3cccc(Cl)c3)n2)cc1	inactive
CN(Cc1nnc(-c2ccc(Br)s2)o1)C1CCCC1	inactive
O=c1cc(N2CCOCC2)oc2c(NCc3ccncc3)nccc12	35.5 µM (active)
O=C(c1ccc(C(F)(F)F)cc1)N1CCn2c(nn(-c3cccc(Cl)c3)c2=O)C1	inactive
O=C(NC1CCN(c2nc3ncccc3o2)CC1)c1ccc(F)cc1	35.5 µM (active)
COC(=O)c1ccc(OCc2cccc(C#N)c2)c(OC)c1	inactive
O=C(c1cc(-c2ccccc2)n[nH]1)N1CCN(c2ncccn2)CC1	inactive
COCCOc1ncccc1-c1noc([C@@H]2CCCN2CC(C)(C)C)n1	inactive
COc1cccc(CNC(=O)CC(C)CC(=O)O)c1 (stereo not drawn)	inactive
c1coc(-c2nc(-c3cccs3)no2)c1	inactive
COc1cccc(/C=C2\C=C(c3ccc(C)cc3)OC2=O)c1OC(C)=O	inactive
O=C(Nc1ccc(SC2CCCC2)cc1)C1CCCC1	inactive
O=[N+]([O-])c1cc(C(F)(F)F)ccc1NCCc1ccncc1	inactive
CSc1ccc(CNC(=O)c2cc3c(s2)CCCC3)cc1	inactive
COC(=O)CNC(=O)c1nc(-c2ccc([S+](C)(=O)[O-])cc2)c2ccccn12	inactive
O=C(NCc1nnc2c(-c3nc(C4CC4)no3)cccn12)c1cccnc1	25.1 µM (active)
CC(NC(=O)c1ccc2c(c1)CCCC2)c1ccccc1 (stereo not drawn)	inactive
CCCNC(=O)C(NC(=O)c1cccc(OC)c1)C1CCN(C(=O)c2ccccc2F)CC1 (stereo not drawn)	inactive
O=C(NCCCNC(=O)c1nc2ccccc2c(=O)[nH]1)c1cccnc1	inactive
Cc1c(C)n2c3c(=O)[nH]c(=O)n(C)c3nc2n1CCN1CCN(Cc2ccc(F)cc2)CC1	inactive
